In the library only some 2.4% were active in any assay of this set; here they are far more common.
M18AAP inhibitor: PfM18AAP enzyme inhibition | recombinant PfM18AAP, H-Glu-NHMec fluorogenic cleavage | inhibition, % at 7.35 µM | hit rate 1.2% among 290,000 | AID 1822;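 active = inhibition above the campaign mean inhibition over all tested compounds plus 3 SD, cut at about 28% in these data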;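 also: 0% = plate median of test compound wells and 100% = 2 mM ZnCl2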
eIF4E 4G PPI: eIF4E/eIF4G interaction inhibition in translation initiation. P63073+Q04637. TR-FRET eIF4E-eIF4GI(517-606) binding, 2 h. inhibition, % at 21.7 µM. hit rate 0.37% among 220,000. AID 782;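 active = inhibition above about 30%, limit read from the data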;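 also: 0% = full FRET control wells and 100% = background wells lacking eIF4GI fragment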
PABP FP inh: PABP-poly(A) binding inhibition. P11940. PABP-poly(A) RNA binding, fluorescence polarization. inhibition, % at 35 µM. hit rate 1% among 290,000;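 also: calls also rest on retests at 20 µM and on dose response follow-up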
PERK inh: inhibitors of human PERK kinase; Q9NZJ5; CHO PERK-DD fusion, SEAP luminescence translation reporter; hit rate 0.17% among 220,000; inhibition, % at 5.6 µM; AID 1416;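 active = inhibition above the mean inhibition of all tested compounds plus 3 SD, set separately per screening campaign, cut at about 2.9% in these data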;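 also: PERK kinase domain activated by AP20187 dimerizer at 100 nM; 0% = DMSO with dimerizer and 100% = rapamycin at 8.4 µM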
eIF4H FP inh: inhibitors of RNA binding by human eIF4H; eIF4H fluorescence polarization binding assay; Q15056; hit rate 0.94% among 290,000; inhibition, % at 35 µM;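 also: calls also rest on retests at 20 µM and on dose response follow-up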
PABP1 MLLE inh: inhibitors of microRNA-mediated deadenylation, human PABP1 MLLE binding. P11940. GST-MLLE / FITC-PAM2 fluorescence polarization. inhibition, % at 20 µM. hit rate 0.36% among 360,000. AID 588489; in the data active = inhibition above about 35%, passing the limit was not always enough;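 also: plate controls were DMSO wells with GST-MLLE for no effect and wells lacking GST-MLLE protein for full effect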
Numbers without * were called inactive; ! = a repeat was not active. Unless noted, no rule for the calls is given here.

`COc1cccc(CN2CC(C(=O)NCCN3CCOCC3)CCC2=O)c1` (stereo unspecified) gave M18AAP inhibitor 3, PABP FP inh 1, eIF4H FP inh -11 and PABP1 MLLE inh 8.
`CCN(CC)c1ccc(/C=N/N(c2ccccc2)c2ccccc2)c(O)c1` gave M18AAP inhibitor 0, eIF4E 4G PPI 2, PABP FP inh 5, PERK inh 1, eIF4H FP inh -2 and PABP1 MLLE inh -20.
CCc1nnc(NC(=O)CSc2nnc(-c3ccncc3)n2C)s1 was read as M18AAP inhibitor 1, eIF4E 4G PPI -8, PABP FP inh 11, PERK inh 3.3*, eIF4H FP inh 0 and PABP1 MLLE inh 10.
Screening O=C(CCn1c(=S)oc2ccccc21)Nc1ccc(F)cc1 returned M18AAP inhibitor -15, eIF4E 4G PPI 3, PABP FP inh 54*, PERK inh 1, eIF4H FP inh 8.9* and PABP1 MLLE inh 7.
`O=C(O)C(C(=O)/C=C/c1ccco1)=C1SCCS1` gave M18AAP inhibitor -29, eIF4E 4G PPI 6, PABP FP inh 49, PERK inh 1, eIF4H FP inh 74 and PABP1 MLLE inh 13.
For Cc1ccc2nc(/C(C#N)=C\c3ccc(Oc4ccc(C(F)(F)F)cc4[N+](=O)[O-])cc3)[nH]c2c1 the results were M18AAP inhibitor -1, eIF4E 4G PPI 8, PABP FP inh active, PERK inh 0, eIF4H FP inh 76* and PABP1 MLLE inh -9.
`CCN(CC)C(=S)SSC(=S)N(CC)CC` gave M18AAP inhibitor 36*, eIF4E 4G PPI 3, PABP FP inh 12, PERK inh 1, eIF4H FP inh 15 and PABP1 MLLE inh 24.
For O=C(COC(=O)Cc1ccccc1F)Nc1cccc(F)c1 the results were M18AAP inhibitor -2, eIF4E 4G PPI 3, PABP FP inh 57, PERK inh 2, eIF4H FP inh 0 and PABP1 MLLE inh -9.
Screening CC(=O)c1cccc(NC(=S)NC(=O)c2ccc(Br)cc2)c1 returned M18AAP inhibitor -15, eIF4E 4G PPI 9, PABP FP inh 0, PERK inh 1, eIF4H FP inh -6 and PABP1 MLLE inh 41*.
Screening O=C(c1cc2cc([N+](=O)[O-])ccc2oc1=O)n1cccn1 returned M18AAP inhibitor 2, eIF4E 4G PPI 2, PABP FP inh 2.3*, PERK inh 1, eIF4H FP inh 98 and PABP1 MLLE inh 0.
O=[N+]([O-])c1ccccc1-c1ccc(/C=N/n2cnnc2)o1 was read as M18AAP inhibitor 27, eIF4E 4G PPI 0, PABP FP inh 22, PERK inh 0, eIF4H FP inh 7 and PABP1 MLLE inh 12.
Screening CN1C(=O)/C(=C2\SC(=S)N(NC(=O)c3cccnc3)C2=O)c2ccccc21 returned M18AAP inhibitor 10, PABP FP inh 22, eIF4H FP inh 15 and PABP1 MLLE inh 36.
Screening N#C/C(=C(/O)CCl)c1nc2ccccc2[nH]1 returned M18AAP inhibitor 19, eIF4E 4G PPI 12, PABP FP inh active, PERK inh 1, eIF4H FP inh inconclusive and PABP1 MLLE inh -15.
Screening C[C@@H](O)CNC(=O)c1[nH]cnc1C(=O)N[C@H](C)c1ccccc1 returned PABP1 MLLE inh 0.
`CC(=O)Nc1cc(-c2cccc(N)c2)cn2c(-c3ccccc3)cnc12` gave PABP1 MLLE inh 5.
O=S(=O)(NCC(c1ccc2c(c1)OCO2)N1CCOCC1)c1ccc(Br)cc1 (stereo unspecified) was read as PABP1 MLLE inh 0.
Screening Cc1cnc(CNC(=O)CC2C(=O)NCCN2Cc2cccc(F)c2F)cn1 (stereo unspecified) returned M18AAP inhibitor 12, PABP FP inh 53*, eIF4H FP inh 81* and PABP1 MLLE inh 21.
`COc1ccc(-c2ccc(C3C(C#N)=C(N)Oc4n[nH]c(C)c43)o2)cc1` (stereo unspecified) gave M18AAP inhibitor 11, eIF4E 4G PPI 5, PABP FP inh 84*, PERK inh 0, eIF4H FP inh inconclusive and PABP1 MLLE inh -63.
For O=C(/C=C/c1ccco1)NCC1OCCc2ccccc21 (stereo unspecified) the results were M18AAP inhibitor -16, eIF4E 4G PPI 20, PABP FP inh 41*, PERK inh 2, eIF4H FP inh 87* and PABP1 MLLE inh 11.
Screening N#Cc1c(=O)c2nc(NCCCO)ncc2n2c(=O)c3ccccc3[nH]c12 returned M18AAP inhibitor 0, eIF4E 4G PPI -1, PABP FP inh 35*, PERK inh 1, eIF4H FP inh 78* and PABP1 MLLE inh 16.
`COc1ccc(C2CC(c3ccc4ccccc4c3OC(C)=O)=NN2C(C)=O)cc1` (stereo unspecified) gave M18AAP inhibitor 9, eIF4E 4G PPI -2, PABP FP inh -10, PERK inh -1, eIF4H FP inh 0 and PABP1 MLLE inh -8.
For CC(=O)Nc1sc(/C(C#N)=C\c2cccc(Cl)c2)nc1-c1ccc(C)cc1 the results were M18AAP inhibitor 2, eIF4E 4G PPI 1, PABP FP inh 81*, PERK inh 1, eIF4H FP inh 127* and PABP1 MLLE inh inactive.
`CCOC(=O)C(=O)N/N=C/c1ccco1` gave M18AAP inhibitor 13, eIF4E 4G PPI 7, PABP FP inh 65*, PERK inh 1, eIF4H FP inh 94* and PABP1 MLLE inh -6.
Screening CSCCC1C(C#N)=C(N)Oc2n[nH]c(-c3cccs3)c21 (stereo unspecified) returned M18AAP inhibitor 4, eIF4E 4G PPI 0, PABP FP inh 9, PERK inh 3.1*, eIF4H FP inh 5 and PABP1 MLLE inh 10.
For CCN1C(N(C)CCc2cccs2)=N[C@@H](c2ccccc2)C(C(=O)OC)=C1C the results were M18AAP inhibitor 2, PABP FP inh 54*, eIF4H FP inh 0 and PABP1 MLLE inh -101.
`COc1cc(/C=C2/S/C(=N/S(=O)(=O)Cc3ccccc3)NC2=O)c([N+](=O)[O-])cc1OC` gave M18AAP inhibitor 10, eIF4E 4G PPI -6, PABP FP inh 4, PERK inh 3.0*, eIF4H FP inh 1 and PABP1 MLLE inh 9.
Screening COc1ccccc1CNC(=O)CSC1=NCCS1 returned M18AAP inhibitor 9, eIF4E 4G PPI -4, PABP FP inh 3, PERK inh 2, eIF4H FP inh -8 and PABP1 MLLE inh 41*.
CCNC(=O)NC(=O)CSc1ccc2ccccc2c1 was read as M18AAP inhibitor -7, eIF4E 4G PPI 1, PABP FP inh -5, PERK inh 1, eIF4H FP inh -5 and PABP1 MLLE inh 9.
Oc1ccc(/C=N/Nc2cc(N3CCOCC3)nc(N3CCOCC3)n2)cc1 was read as M18AAP inhibitor 9, PERK inh 1 and PABP1 MLLE inh 12.
Screening Cc1cc(C)n2cc(CSc3nnc(N)s3)nc2n1 returned M18AAP inhibitor 5, eIF4E 4G PPI 2, PABP FP inh 2, PERK inh 0, eIF4H FP inh -4 and PABP1 MLLE inh 40*.

Screening data from PubChem.
